Experimental data as given in PubChem BioAssay (Tox21).
Records with an inconclusive call do not appear. Where a call stands in place of a potency, no number is given. The source made the active and inactive calls. The call rests on the fitted dose curve; in most records, active means well fitted cell-killing curve with a large enough effect in the repeat runs; inconclusive means weak or mixed curves; inactive means flat fitted curve, though single readings scatter.

Experiment: qHTS RealTime-Glo MT Cell Viability Assay in HepG2 cells - 8 hour (AID 1224873); further: nearly all actives have a fitted effect of over 55% in size
Settings: RealTime-Glo luminescence; series mostly up to 76.8 µM
Text: National Center for Advancing Translational Sciences [NCATS]
NIH Chemical Genomics Center [NCGC]
U.S. Environmental Protection Agency [EPA]
National Institutes of Environmental Health Sciences [NIEHS]
National Toxicology Program [NTP]
U.S. Food and Drug Administration [FDA]
Measure of cell viability is critical in the cell-base assay. Analysis of cell viability is necessary for the characterization of cell responses to cytotoxic drugs and environmental stress. A RealTime-Glo MT Cell Viability Assay to monitor cell viability in real time of continues cell culture during 40 hours of compound treatment was used to screen Tox21 10K library compounds in HepG2 cells. The RealTime-Glo MT Cell Viability Assay is a nonlytic, homogeneous, bioluminescent method to measure cell viability in real time using a simple, plate-based method. The assay involves adding NanoLuc luciferase and a cell-permeant prosubstrate to cells in culture. Viable cells reduce the proprietary prosubstrate to generate a substrate for NanoLuc luciferase. This substrate diffuses from cells into the surrounding culture medium, where it is rapidly used by the NanoLuc Enzyme to produce a luminescent signal. The signal correlates with the number of viable cells, making the assay well suited for cytotoxicity studies.
Tox21 Assay Protocol Summary:
The mixture of HepG2 cell suspension and reagents were dispensed at 600cells/6 ul/well in 1536-well tissue culture treated black solid bottom plates using a Multidrop dispenser. After the assay plates were incubated at a 37 C/5% CO2 incubator for 5 hours, 23 nL of compounds dissolved in DMSO, positive and negative controls was transferred to the assay plate by a pintool work station. The plates were incubated at 37 C for 40 hours. The luminescence intensity were measured at 0h, 8h, 16h, 24h, 32h and 40h time points using ViewLux plate reader during compound treatment.
With NC[C@H](O)c1ccc(O)c(O)c1 the Potency was “inactive”.
In the case of CC(=O)OC(C)C, the Potency is reported as “inactive”.
With CCCCCCCC/C=C\CCCCCCCC(=O)O the Potency was “inactive”.
For IC(I)I, the Potency was “inactive”.
With O=Cc1ccccc1C=O the Potency was “inactive”.
For CNC[C@H](O)c1ccc(O)c(O)c1, the Potency was “inactive”.
For C[C@]12C=CC(=O)C=C1CC[C@H]1[C@@H]3C[C@@H](O)[C@](O)(C(=O)CO)[C@@]3(C)C[C@H](O)[C@@]12F, the Potency was “inactive”.
In the case of OCCNCCO, the Potency is reported as “inactive”.
With C=CCCCCCCCCCC the Potency was “inactive”.
For C=C[Si](OCCOC)(OCCOC)OCCOC, the Potency was “inactive”.
In the case of C=CC(=O)OCCCC, the Potency is reported as “inactive”.
For NCCOCCO, the Potency was “inactive”.
With COc1cc([C@H]2Oc3cc([C@H]4Oc5cc(O)cc(O)c5C(=O)[C@@H]4O)ccc3O[C@@H]2CO)ccc1O the Potency was “inactive”.
For FC(F)(F)C(Cl)Br (stereo not given), the Potency was “inactive”.
In the case of CCCCCCCCCCC(CO)CCCCCCCC (stereo not given), the Potency is reported as “inactive”.
With C[N+](C)(C)CCO the Potency was “inactive”.
In the case of Cc1ccc(/C(=C\CN2CCCC2)c2ccccn2)cc1, the Potency is reported as “inactive”.
For CC(C)(C)c1cccc(C(C)(C)C)c1O, the Potency was “inactive”.
With CCOC(=O)C(C)Oc1ccc(Oc2cnc3cc(Cl)ccc3n2)cc1 (stereo not given) the Potency was “inactive”.
In the case of COc1ccc(-c2coc3cc(O)cc(O)c3c2=O)cc1, the Potency is reported as “inactive”.
For C/C=C/C(=O)N(CC)c1ccccc1C, the Potency was “inactive”.
With CC(=O)Nc1ccc2c(c1)Cc1cc(NC(C)=O)ccc1-2 the Potency was “inactive”.
In the case of O=S1(=O)CCCO1, the Potency is reported as “inactive”.
With CC1(C)C(C=C(Cl)Cl)C1C(=O)OCc1cccc(Oc2ccccc2)c1 (stereo not given) the Potency was “inactive”.
In the case of CCCCCC=O, the Potency is reported as “inactive”.
With C=C[C@H]1CN2CC[C@H]1C[C@@H]2[C@@H](O)c1ccnc2ccc(OC)cc12 the Potency was “inactive”.
For C=CN1CCCC1=O, the Potency was “inactive”.
With C=CCNCC=C the Potency was “inactive”.
In the case of Cc1ccc(C)c(O)c1, the Potency is reported as “inactive”.
In the case of Nc1ccc2c(O)cc(S(=O)(=O)O)cc2c1, the Potency is reported as “inactive”.
With CCCOCCO the Potency was “inactive”.
In the case of ClC/C=C/CCl, the Potency is reported as “inactive”.
With Cc1ccc2c(c1)C(=O)OC2=O the Potency was “inactive”.
In the case of Cc1cccc(Nc2ccccc2C(=O)O)c1C, the Potency is reported as “inactive”.
With c1ccc2cc3ccccc3cc2c1 the Potency was “inactive”.
With C=CCOC(=O)C(=C)C the Potency was “inactive”.
In the case of C=CC(C)(O)CCC=C(C)C (stereo not given), the Potency is reported as “inactive”.
For CC(=O)Oc1c(C)c(C)c2c(c1C)CC[C@@](C)(CCC[C@H](C)CCC[C@H](C)CCCC(C)C)O2, the Potency was “inactive”.
With CC/C(=C(/CC)c1ccc(O)cc1)c1ccc(O)cc1 the Potency was “inactive”.
With [Na+] the Potency was “inactive”.
